The values below come from the supplement of paper PMC7866885, “A novel bicyclic 2,4-diaminopyrimidine inhibitor of Streptococcus suis dihydrofolate reductase” (PeerJ, 2021).

± gives the standard deviation.

This test has as its system Streptococcus suis P1/7. In words: percent growth relative to DMSO control; higher = less growth inhibition. The following applies: 10 µM; incubation time 18 h. The protocol: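 CLSI broth microdilution: 5x10^4 CFU of Streptococcus suis (strain P1/7 or HE06) incubated with 10 µM Pathogen Box compound in cation-adjusted Mueller Hinton broth, 37 °C, 5% CO2, 18 h. Growth read as OD600 and expressed as percent of the DMSO-treated control (100%); mean ± SD of three independent experiments.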
In turn, `C[C@H]1COc2c(N3CCN(C)CC3)c(F)cc3c(=O)c(C(=O)O)cn1c23` returned a percent growth of 1.55 ± 1.7%.

In the case of `O=C(COc1cccc(F)c1)Nc1nc(-c2ccccn2)cs1`, the percent growth worked out at 3.07 ± 5.3%.

Regarding `Clc1ccc(Cl)c(CO[C@H]2CCCC[C@@H]2n2ccnc2)c1`, the percent growth was found to be 20.8 ± 36%.

`O=C(Nc1ccccc1-c1nc2c(C(=O)O)cccc2o1)c1ccccc1` returned a percent growth of 68.3 ± 5.7%.

Take `CC1=NN(c2nc3ccccc3s2)C(=O)C1Cc1cccc2ccccc12` (stereo not given): the percent growth is 3.74 ± 3.5%.

Compound `COc1cc(NC(C)CCCN)c2ncccc2c1` (stereo not given) registered a percent growth of 127 ± 60%.

In the case of `CC1CCCCN1C(=O)NCCc1coc(-c2ccc(F)cc2)n1` (stereo not given), the percent growth came out at 120 ± 87%.

The compound `Clc1cccc(CO[C@H]2CCc3ccccc3[C@@H]2n2ccnn2)c1` came in with a percent growth of 95.9 ± 18%.

On to `CC(C(=O)Nc1ccc2oc(-c3ccncc3)nc2c1)c1ccccc1` (stereo not given), for which the percent growth is 95.8 ± 45%.

In turn, `Cc1cc(NCCc2ccccc2)nc(NC(=N)Nc2ccc(Cl)cc2)n1` registered a percent growth of 74.4 ± 13%.

`O=C(Nc1ccc(N2CCNCC2)cc1)c1ccn2ncc(-c3cccc(Cl)c3)c2n1` returned a percent growth of 75.2 ± 22%.

The compound `Cc1cccc(-c2nc(Nc3ccncn3)c3sccc3n2)n1` yielded a percent growth of 0.888 ± 0.29%.

`CN1CCC(NCc2cccc(-c3ccc(S(=O)(=O)NCc4ccccc4)cc3)c2)CC1` yielded a percent growth of 70.3 ± 11%.

`Cc1cc(OCC(=O)Nc2ccc(C(C)C)cc2)n(C)c(=O)c1C#N`: the percent growth worked out at 79 ± 12%.

The compound `CNC(=O)c1nn(C)c2c1C(C)(C)Cc1cnc(Nc3ccc(N4CCN(C)CC4)cc3)nc1-2` had a percent growth of 92.6 ± 19%.

Compound `Nc1ncnc2c1c(-c1cnc3ccccc3c1)nn2CC1CCNCC1` yielded a percent growth of 102 ± 20%.

In turn, `CC(=O)NCC1CN(c2ccc(-c3ccc(CO)cc3)c(F)c2)C(=O)O1` (stereo not given) had a percent growth of 0.214 ± 0.37%.

With `O=C(Nc1ccc(C(F)(F)F)c(C(F)(F)F)c1)c1cc(Cl)ccc1O`, the percent growth was 6.44 ± 11%.

Compound `CC(C)n1nc(-c2cc3c(Cl)cccc3[nH]2)c2c(N)ncnc21` registered a percent growth of 74.2 ± 5.9%.

Compound `Cc1cccc(Cn2ccc(NC(=O)c3ccc4c(c3)OCO4)n2)c1` came in with a percent growth of 102 ± 23%.

In turn, `Cc1nnc(NC(=O)c2cn(-c3ccccc3)nc2-c2ccccc2C)o1` gave a percent growth of 0.18 ± 0.31%.

In turn, `CC(C)(C)c1cnc(NC(=O)c2ccccc2O)s1` came in with a percent growth of 1.61 ± 1.4%.

As to `Cc1cc2ccccc2n1CC(=O)N1CC(C(=O)N2CCCCC2)Oc2ccccc21` (stereo not given), the percent growth turned out to be 102 ± 19%.

Compound `NS(=O)(=O)c1cccc(-c2ccc3ncc(N4CCOCC4)nc3c2)c1` registered a percent growth of 71.6 ± 6.4%.

The compound `CN1CCN(c2nccc3[nH]c(-c4cccc(F)c4)cc23)CC1` registered a percent growth of 96 ± 26%.

As for `O=C(NCc1ccoc1)N1CCN(Cc2ccc3c(c2)OCO3)CC1`, the percent growth came out at 78.3 ± 6.3%.

In turn, `COc1nc2ccc(Br)cc2cc1[C@@H](c1ccccc1)[C@@](O)(CCN(C)C)c1cccc2ccccc12` had a percent growth of 68.8 ± 37%.

The compound `COc1ccc(-c2nc(-c3cccc(NC(=O)Cc4ccc(F)cc4)c3)no2)cc1OC` came in with a percent growth of 102 ± 57%.

In turn, `Cc1cc(C(=O)Nc2ccc(-c3ccccc3)cc2)no1` had a percent growth of 118 ± 42%.

With `CS(=O)(=O)Cc1nc2ccccc2oc1=O`, the percent growth is 88.2 ± 53%.

Take `CCc1ccc([C@@H]2C[C@H](C(F)(F)F)n3ncc(C(=O)NCc4ccc(OC)cc4)c3N2)cc1`: the percent growth came out at 75.4 ± 5.3%.

With `CC(C)NCC(=O)Nc1cccc(C(=O)Nc2cccc(C(F)(F)F)c2)c1`, the percent growth was 125 ± 65%.

`Nc1cccnc1Nc1ccc(Cl)cc1` returned a percent growth of 101 ± 40%.

Turning to `O=C(C1CCN(c2nnnn2-c2ccccc2)CC1)N1CCc2ccccc2C1`, the percent growth amounted to 62.4 ± 21%.

Regarding `CCS(=O)(=O)N(Cc1ccco1)Cc1cc2ccc(C)cc2nc1O`, the percent growth was 77.1 ± 19%.

`COc1ccc(OC)c(NCc2ccc3nc(N)nc(N)c3c2Cl)c1`: the percent growth was 2.34 ± 1.3%.

`CCOC(=O)NC(=O)c1ccsc1NC(=O)c1nc2ccccc2s1` gave a percent growth of 5.08 ± 8.2%.

Regarding `COc1ccc(CN2CCOc3ccc(C(C)(O)CN(C)C)cc3C2)cc1C` (stereo not given), the percent growth came to 101 ± 27%.

`O=C(c1ccco1)N(CCCn1ccnc1)c1nc2c(Cl)cccc2s1`: the percent growth came to 34.1 ± 59%.

`FC(F)(F)c1cnc(Sc2nnc(-c3ccncc3)o2)c(Cl)c1` gave a percent growth of 67.2 ± 20%.
